Unmarked numbers belong to inactive results. Where a call stands in place of a potency, no number is given. For some assays here: Potency and affinity values are given separately. Active and inactive are the calls of the source. Unless noted, no rule for the calls is given here.
Tests used:
[1] = antimalarial activity against Dd2 strain (AID 2302;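 active = growth inhibition above 50% at the single 2 µM test dose, taken to imply half-maximal potency below 2 µM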); conditions: P. falciparum Dd2 in RBCs, LDH growth readout, 72 h; at 2 µM; hits give high values
[2] = human hepatoma cell viability loss – ATP luminescence, cytotoxicity control for P. falciparum antimalarial project, primary screen (AID 2303;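 active = inhibition above 50%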); conditions: HepG2 viability, 24-48 h, at 10 µM, hits give high values
[3] = molecular target: L-lactate dehydrogenase (Plasmodium falciparum (isolate CDC / Honduras)) (UniProt Q27743); assay: PfLDH activity inhibition – cell lysate, 3D7 strain, counter-screen for P. falciparum growth inhibition project (AID 2304); conditions: P. falciparum 3D7 crude extract, LDH APAD/NBT absorbance; at 2 µM; hits give high values
Chain of L-lactate dehydrogenase (Plasmodium falciparum (isolate CDC / Honduras)) (Q27743 whole entry, looked up): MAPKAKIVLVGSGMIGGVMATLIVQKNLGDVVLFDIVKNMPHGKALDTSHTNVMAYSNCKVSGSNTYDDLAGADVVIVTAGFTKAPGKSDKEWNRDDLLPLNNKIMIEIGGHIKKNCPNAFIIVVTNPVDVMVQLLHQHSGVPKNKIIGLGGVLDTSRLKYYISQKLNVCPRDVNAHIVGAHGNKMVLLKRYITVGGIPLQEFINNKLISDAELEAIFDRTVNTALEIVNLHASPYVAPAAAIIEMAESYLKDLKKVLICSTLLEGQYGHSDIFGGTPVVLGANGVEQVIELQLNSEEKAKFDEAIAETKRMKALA

[4] = inhibition of 3D7 malaria parasite growth – strain 3D7 (AID 2306); conditions: P. falciparum 3D7 erythrocytic growth, LDH absorbance, 72 h; at 2 µM; hits give high values
[5] = molecular target: Calcium-dependent protein kinase 1 (Plasmodium falciparum (isolate 3D7)) (UniProt P62344); assay: PfCDPK1 kinase inhibitors, biochemical, TCAMS library (AID 1159585; cut-off not given, nearly all actives have IC50 up to about 0.98 µM;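 also: inhibitors leave more ATP so luminescence rises with inhibition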); conditions: recombinant PfCDPK1, Kinase-Glo ATP depletion luminescence
Chain of Calcium-dependent protein kinase 1 (Plasmodium falciparum (isolate 3D7)) (P62344 whole entry, looked up): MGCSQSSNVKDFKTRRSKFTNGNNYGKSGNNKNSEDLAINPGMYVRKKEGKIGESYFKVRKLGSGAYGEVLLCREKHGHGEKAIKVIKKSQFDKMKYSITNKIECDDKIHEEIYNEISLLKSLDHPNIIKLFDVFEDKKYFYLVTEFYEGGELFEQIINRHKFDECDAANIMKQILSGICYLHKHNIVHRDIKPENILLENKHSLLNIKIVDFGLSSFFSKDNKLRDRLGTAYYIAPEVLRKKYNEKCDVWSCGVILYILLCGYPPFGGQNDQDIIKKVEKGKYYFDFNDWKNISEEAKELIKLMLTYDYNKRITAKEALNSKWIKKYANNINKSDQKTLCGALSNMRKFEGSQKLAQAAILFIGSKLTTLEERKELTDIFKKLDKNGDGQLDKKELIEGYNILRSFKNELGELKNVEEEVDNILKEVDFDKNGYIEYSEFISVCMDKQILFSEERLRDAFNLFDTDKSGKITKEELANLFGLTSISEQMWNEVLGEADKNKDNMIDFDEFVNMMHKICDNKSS

[6] = molecular target: Plasmodium falciparum protein kinase 6 (PK6, PF3D7_1337100) (UniProt Q8IDW1); assay: PfPK6 kinase inhibitors, biochemical, TCAMS library (AID 1159586); conditions: recombinant PfPK6, Kinase-Glo ATP depletion luminescence
Chain of Plasmodium falciparum protein kinase 6 (PK6, PF3D7_1337100) (Q8IDW1 1-305): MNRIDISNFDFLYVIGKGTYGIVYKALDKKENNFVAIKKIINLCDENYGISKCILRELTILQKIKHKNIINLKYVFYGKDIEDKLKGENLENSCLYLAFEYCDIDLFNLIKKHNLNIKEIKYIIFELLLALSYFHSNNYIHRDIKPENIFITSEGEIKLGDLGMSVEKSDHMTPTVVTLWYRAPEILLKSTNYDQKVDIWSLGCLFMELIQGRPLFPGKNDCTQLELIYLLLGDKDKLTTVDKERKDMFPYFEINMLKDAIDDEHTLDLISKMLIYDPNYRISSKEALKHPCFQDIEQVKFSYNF

[7] = molecular target: Protein kinase 7 (PK7), Plasmodium falciparum 3D7 (PF3D7_0213400) (UniProt Q7YTF7); assay: inhibition of Plasmodium PK7 catalytic activity – biochemical, TCAMS antimalarial set, Kinase-Glo luminescence (AID 1159587); conditions: recombinant PfPK7, Kinase-Glo ATP depletion luminescence
Chain of Protein kinase 7 (PK7), Plasmodium falciparum 3D7 (PF3D7_0213400) (Q7YTF7 1-343): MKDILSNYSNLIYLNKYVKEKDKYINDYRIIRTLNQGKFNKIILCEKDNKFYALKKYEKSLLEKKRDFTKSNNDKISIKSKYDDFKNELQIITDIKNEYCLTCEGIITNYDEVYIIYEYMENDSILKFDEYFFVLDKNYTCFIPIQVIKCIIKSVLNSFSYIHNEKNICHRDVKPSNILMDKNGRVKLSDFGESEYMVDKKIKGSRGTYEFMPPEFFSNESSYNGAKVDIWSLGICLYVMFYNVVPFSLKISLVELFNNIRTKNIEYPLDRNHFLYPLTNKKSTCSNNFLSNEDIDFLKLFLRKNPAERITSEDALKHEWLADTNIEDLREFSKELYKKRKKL

[8] = molecular target: Calcium-dependent protein kinase 4 (Plasmodium falciparum (isolate 3D7)) (UniProt Q8IBS5); assay: PfCDPK4 kinase inhibitors, biochemical, TCAMS library (AID 1159588; cut-off not given, nearly all actives have IC50 up to about 0.91 µM); conditions: recombinant PfCDPK4, Kinase-Glo ATP depletion luminescence
Chain of Calcium-dependent protein kinase 4 (Plasmodium falciparum (isolate 3D7)) (Q8IBS5 whole entry, looked up): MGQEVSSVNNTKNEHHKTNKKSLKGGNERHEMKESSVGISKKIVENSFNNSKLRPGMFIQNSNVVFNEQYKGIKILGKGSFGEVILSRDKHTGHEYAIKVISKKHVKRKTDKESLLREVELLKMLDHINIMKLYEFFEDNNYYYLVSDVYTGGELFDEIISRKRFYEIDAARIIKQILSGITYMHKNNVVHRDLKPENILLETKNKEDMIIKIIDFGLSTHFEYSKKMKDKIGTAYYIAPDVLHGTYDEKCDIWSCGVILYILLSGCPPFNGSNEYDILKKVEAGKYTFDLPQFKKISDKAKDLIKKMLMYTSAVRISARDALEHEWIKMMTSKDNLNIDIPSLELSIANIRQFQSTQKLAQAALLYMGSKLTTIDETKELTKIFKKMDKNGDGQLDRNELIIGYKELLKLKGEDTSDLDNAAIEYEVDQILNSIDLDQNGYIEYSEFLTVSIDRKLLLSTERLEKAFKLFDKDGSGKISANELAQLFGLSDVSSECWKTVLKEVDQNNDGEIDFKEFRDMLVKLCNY

Cc1cc(N(C)CCCN(C)C)nc(Nc2ccc(Cl)cc2)n1
growth inhibition [1]: 79% (active)
inhibition [2]: 7%
inhibition [3]: 5%
growth inhibition [4]: 101% (active)
outcome [5]: inactive
outcome [6]: inactive
outcome [7]: inactive
outcome [8]: inactive

N#Cc1ccc2c(c1)CCN(CCC1CCC(NC(=O)/C=C/c3nc4ccccc4s3)CC1)CC2 (stereo unspecified)
growth inhibition [1]: -2%
inhibition [2]: 6%
inhibition [3]: -4%
growth inhibition [4]: 90% (active)
outcome [5]: inactive
outcome [6]: inactive
outcome [7]: inactive
outcome [8]: inactive

CC(Cc1ccc(OCc2ccccc2)cc1)Nc1nc2ccccc2c(=O)[nH]1 (stereo unspecified)
growth inhibition [1]: 96% (active)
inhibition [2]: 2%
inhibition [3]: -1%
growth inhibition [4]: 98% (active)
outcome [5]: inactive
outcome [6]: inactive
outcome [7]: inactive
outcome [8]: inactive

CC1(C)CC(NC(=O)NC2CCN(Cc3ccccc3)CC2)CC(C)(CNC(=O)NC2CCN(Cc3ccccc3)CC2)C1 (stereo unspecified)
growth inhibition [1]: 2%
inhibition [2]: 10%
inhibition [3]: 5%
growth inhibition [4]: 93% (active)
outcome [5]: inactive
outcome [6]: inactive
outcome [7]: inactive
outcome [8]: inactive

Cc1ccc(C(NC(=O)Cc2ccccc2)c2ccc3cccnc3c2O)cc1 (stereo unspecified)
growth inhibition [1]: 77% (active)
inhibition [2]: 47%
inhibition [3]: 6%
growth inhibition [4]: 94% (active)
outcome [5]: inactive
outcome [6]: inactive
outcome [7]: inactive
outcome [8]: inactive

COc1cc(NC(=O)Nc2ccc([N+](=O)[O-])cc2OC)c(OC)cc1Cl
growth inhibition [1]: 6%
inhibition [2]: 38%
inhibition [3]: 3%
growth inhibition [4]: 87% (active)
outcome [5]: inactive
outcome [6]: inactive
outcome [7]: inactive
outcome [8]: inactive

CN(Cc1cccc(O)c1)C1CCN(c2cc(NC(=O)c3cccc(F)c3)ccn2)CC1
growth inhibition [1]: 37%
inhibition [2]: -2%
inhibition [3]: 0%
growth inhibition [4]: 98% (active)
outcome [5]: inactive
outcome [6]: inactive
outcome [7]: inactive
outcome [8]: inactive

CC(OC(=O)c1ccc(C(=O)NCC2CC2)cc1)C(C)(C)C (stereo unspecified)
growth inhibition [1]: 86% (active)
inhibition [2]: 10%
inhibition [3]: -3%
growth inhibition [4]: 93% (active)
outcome [5]: inactive
outcome [6]: inactive
outcome [7]: inactive
outcome [8]: inactive

CCN1CCN(C(=O)NC(C(=O)N2CCCC(COc3ccc(Cc4ccccc4)cc3)C2)c2cccs2)C(=O)C1=O (stereo unspecified)
growth inhibition [1]: 87% (active)
inhibition [2]: 12%
inhibition [3]: -6%
growth inhibition [4]: 95% (active)
outcome [5]: inactive
outcome [6]: inactive
outcome [7]: inactive
outcome [8]: inactive

CCc1c(CCNCCCCCCNCc2ccc3c(c2CC)OCO3)ccc(OC)c1OC
growth inhibition [1]: 19%
inhibition [2]: 38%
inhibition [3]: 6%
growth inhibition [4]: 100% (active)
outcome [5]: inactive
outcome [6]: inactive
outcome [7]: inactive
outcome [8]: inactive

Cc1c(-c2cccc(CNCCc3ccc(Cl)cc3)c2)cnc(N)c1C
growth inhibition [1]: 30%
inhibition [2]: 9%
inhibition [3]: -5%
growth inhibition [4]: 87% (active)
outcome [5]: inactive
outcome [6]: inactive
outcome [7]: inactive
outcome [8]: inactive

O=C(Nc1cccc(CN2CCCN(Cc3ccc(F)cc3)CC2)c1)c1cc2ccccc2s1
growth inhibition [1]: 36%
inhibition [2]: 29%
inhibition [3]: -9%
growth inhibition [4]: 91% (active)
outcome [5]: inactive
outcome [6]: inactive
outcome [7]: inactive
outcome [8]: inactive

Cc1cccc2[nH]c(-c3ccc(-c4ccc(CNCC(C)C)cc4)cc3)nc12
growth inhibition [1]: 90% (active)
inhibition [2]: 14%
inhibition [3]: -1%
growth inhibition [4]: 100% (active)
outcome [5]: inactive
outcome [6]: inactive
outcome [7]: inactive
outcome [8]: inactive

Cc1noc(C)c1-c1cccc(CNCc2ccc(-c3ccc(-c4nc5ccc(F)cc5[nH]4)s3)cc2)c1
growth inhibition [1]: 93% (active)
inhibition [2]: 45%
inhibition [3]: 6%
growth inhibition [4]: 102% (active)
outcome [5]: inactive
outcome [6]: inactive
outcome [7]: inactive
outcome [8]: inactive

O=C(Nc1ccc(N2CCNCC2)nc1)c1oc(-c2ccccc2)nc1C(F)(F)F
growth inhibition [1]: 62% (active)
inhibition [2]: 7%
inhibition [3]: 0%
growth inhibition [4]: 100% (active)
outcome [5]: inactive
outcome [6]: inactive
outcome [7]: inactive
outcome [8]: inactive

Cc1[nH]c2ccc(C#N)cc2c(=O)c1Br
growth inhibition [1]: 61% (active)
inhibition [2]: 2%
inhibition [3]: -1%
growth inhibition [4]: 91% (active)
outcome [5]: inactive
outcome [6]: inactive
outcome [7]: inactive
outcome [8]: inactive

COc1cc2c(cc1OCCN1CCC(N3CCCCC3)CC1)N(C(=O)/C=C/c1ccccc1Cl)CC2
growth inhibition [1]: 41%
inhibition [2]: 36%
inhibition [3]: -1%
growth inhibition [4]: 102% (active)
outcome [5]: inactive
outcome [6]: inactive
outcome [7]: inactive
outcome [8]: inactive

O=[N+]([O-])c1ccc(Nc2nc(NN=Cc3ccc(-c4ccc([N+](=O)[O-])cc4)o3)nc(Nc3ccccc3)n2)cc1
growth inhibition [1]: 74% (active)
inhibition [2]: -9%
inhibition [3]: -5%
growth inhibition [4]: 101% (active)
outcome [5]: inactive
outcome [6]: inactive
outcome [7]: inactive
outcome [8]: inactive

Cc1ccc(/C=C/C(=O)NCCCCCN2CCN(C(=O)Nc3ccc(Cl)c(C(F)(F)F)c3)CC2)cc1
growth inhibition [1]: -3%
inhibition [2]: 10%
inhibition [3]: -2%
growth inhibition [4]: 93% (active)
outcome [5]: inactive
outcome [6]: inactive
outcome [7]: inactive
outcome [8]: inactive

O=c1[nH]c(NCCCNCc2cc3c(Cl)cc(Cl)cc3[nH]2)nc2ccsc12
growth inhibition [1]: 11%
inhibition [2]: 62% (active)
inhibition [3]: 0%
growth inhibition [4]: 96% (active)
outcome [5]: inactive
outcome [6]: inactive
outcome [7]: inactive
outcome [8]: inactive

CC(=O)Nc1ccc2[nH]cc(C3CCN(CC4CCN(C(=O)/C=C/c5ccc(Cl)c(Cl)c5)CC4)CC3)c2n1
growth inhibition [1]: 99% (active)
inhibition [2]: 21%
inhibition [3]: -2%
growth inhibition [4]: 100% (active)
outcome [5]: inactive
outcome [6]: inactive
outcome [7]: inactive
outcome [8]: inactive

CN1CCN(c2cc(-c3ccncc3)nc(-c3cccnc3)n2)CC1
growth inhibition [1]: 98% (active)
inhibition [2]: 13%
inhibition [3]: 3%
growth inhibition [4]: 101% (active)
outcome [5]: inactive
outcome [6]: inactive
outcome [7]: inactive
outcome [8]: inactive

COc1cc(N(Cc2ccccc2C)S(=O)(=O)Cc2ccccc2[N+](=O)[O-])c(OC)cc1Cl
growth inhibition [1]: 44%
inhibition [2]: 16%
inhibition [3]: -2%
growth inhibition [4]: 94% (active)
outcome [5]: inactive
outcome [6]: inactive
outcome [7]: inactive
outcome [8]: inactive

Fc1ccc2nc(-c3cccc(-c4cccc(CN5CCN(c6ccncc6)CC5)c4)c3)[nH]c2c1
growth inhibition [1]: 99% (active)
inhibition [2]: 71% (active)
inhibition [3]: 1%
growth inhibition [4]: 102% (active)
outcome [5]: inactive
outcome [6]: inactive
outcome [7]: inactive
outcome [8]: inactive

CCCCOc1cc(OC)c2ccccc2c1CCNCCCCNCCc1c(OCCCC)cc(OC)c2ccccc12
growth inhibition [1]: 82% (active)
inhibition [2]: 100% (active)
inhibition [3]: -6%
growth inhibition [4]: 82% (active)
outcome [5]: inactive
outcome [6]: inactive
outcome [7]: inactive
outcome [8]: inactive

CN1CCN(c2cc(NC(=O)Nc3ccc(-c4ccncc4)c(Cl)c3)ccc2Br)CC1
growth inhibition [1]: 99% (active)
inhibition [2]: 23%
inhibition [3]: 2%
growth inhibition [4]: 101% (active)
outcome [5]: inactive
outcome [6]: inactive
outcome [7]: inactive
outcome [8]: inactive

CNCCNCc1ccc(-c2ccc(-c3nc4ccc(C(F)(F)F)cc4[nH]3)s2)cc1
growth inhibition [1]: 100% (active)
inhibition [2]: 30%
inhibition [3]: -2%
growth inhibition [4]: 99% (active)
outcome [5]: inactive
outcome [6]: inactive
outcome [7]: inactive
outcome [8]: inactive

O=C(Nc1ccc(-c2cccc(-c3nc4ccc(F)cc4[nH]3)c2)cc1)Nc1ccsc1
growth inhibition [1]: 51% (active)
inhibition [2]: 34%
inhibition [3]: 5%
growth inhibition [4]: 101% (active)
outcome [5]: inactive
outcome [6]: inactive
outcome [7]: inactive
outcome [8]: inactive

COc1ccc(Cn2c(Nc3cccc(C(F)(F)F)c3)nc3cc(C(=O)NC(C)C)cnc32)cc1Cl
growth inhibition [1]: 81% (active)
inhibition [2]: -6%
inhibition [3]: 1%
growth inhibition [4]: 85% (active)
outcome [5]: inactive
outcome [6]: inactive
outcome [7]: inactive
outcome [8]: inactive

Nn1c(=O)oc2ccc(Cl)cc2c1=O
growth inhibition [1]: 96% (active)
inhibition [2]: 4%
inhibition [3]: -5%
growth inhibition [4]: 97% (active)
outcome [5]: inactive
outcome [6]: inactive
outcome [7]: inactive
outcome [8]: inactive

Cc1ccc(C(=O)Nc2cccc([N+](=O)[O-])c2)cc1S(=O)(=O)N1CC(C)CC(C)C1 (stereo unspecified)
growth inhibition [1]: 42%
inhibition [2]: 24%
inhibition [3]: -1%
growth inhibition [4]: 100% (active)
outcome [5]: inactive
outcome [6]: inactive
outcome [7]: inactive
outcome [8]: inactive

CCN1CCN(CC(O)CNC(=O)Nc2ccc(Cl)cc2)CC1 (stereo unspecified)
growth inhibition [1]: 99% (active)
inhibition [2]: 29%
inhibition [3]: 3%
growth inhibition [4]: 100% (active)
outcome [5]: inactive
outcome [6]: inactive
outcome [7]: inactive
outcome [8]: inactive

O=C(/C=C/c1ccc(Cl)c(Cl)c1)NCCCCCN1CCCN(C(=O)Nc2ccc(OC(F)F)cc2)CC1
growth inhibition [1]: -4%
inhibition [2]: 39%
inhibition [3]: 3%
growth inhibition [4]: 99% (active)
outcome [5]: inactive
outcome [6]: inactive
outcome [7]: inactive
outcome [8]: inactive

Cc1ccc(CN2CCC(C(=O)Nc3ccc(-c4cc5ccccc5[nH]4)cc3)CC2)o1
growth inhibition [1]: 40%
inhibition [2]: 19%
inhibition [3]: 3%
growth inhibition [4]: 92% (active)
outcome [5]: inactive
outcome [6]: inactive
outcome [7]: inactive
outcome [8]: inactive

O=C(NC1CC1)c1cnc(N2CCC(OCc3ccccc3)CC2)c(Cl)c1
growth inhibition [1]: 71% (active)
inhibition [2]: -5%
inhibition [3]: -2%
growth inhibition [4]: 90% (active)
outcome [5]: inactive
outcome [6]: inactive
outcome [7]: inactive
outcome [8]: inactive

Cc1ccc(C(=O)NCC2CCN(c3ccc(C(F)(F)F)cc3NC(=O)c3ccco3)CC2)cn1
growth inhibition [1]: 73% (active)
inhibition [2]: 9%
inhibition [3]: 0%
growth inhibition [4]: 91% (active)
outcome [5]: inactive
outcome [6]: inactive
outcome [7]: inactive
outcome [8]: inactive

COc1ccc(Nc2nc(NN=Cc3ccc(-c4ccc([N+](=O)[O-])cc4)o3)nc(Nc3ccccc3)n2)cc1
growth inhibition [1]: 17%
inhibition [2]: -8%
inhibition [3]: 5%
growth inhibition [4]: 100% (active)
outcome [5]: inactive
outcome [6]: inactive
outcome [7]: inactive
outcome [8]: inactive

— PubChem BioAssay
